Among the data in PubChem BioAssay AID652095 (National Center for Advancing Translational Sciences (NCATS), 2013) are outcome values, retold here.

Each structure is given as a SMILES string. Active and inactive are the calls of the source.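 Rule for the calls: active = glucocerebrosidase enzyme activity raised in patient cells of every tested mutation; inactive = no rise in glucocerebrosidase activity for any mutation.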

Sequence of Lysosomal acid glucosylceramidase (Homo sapiens) (P04062 40-536 N409S): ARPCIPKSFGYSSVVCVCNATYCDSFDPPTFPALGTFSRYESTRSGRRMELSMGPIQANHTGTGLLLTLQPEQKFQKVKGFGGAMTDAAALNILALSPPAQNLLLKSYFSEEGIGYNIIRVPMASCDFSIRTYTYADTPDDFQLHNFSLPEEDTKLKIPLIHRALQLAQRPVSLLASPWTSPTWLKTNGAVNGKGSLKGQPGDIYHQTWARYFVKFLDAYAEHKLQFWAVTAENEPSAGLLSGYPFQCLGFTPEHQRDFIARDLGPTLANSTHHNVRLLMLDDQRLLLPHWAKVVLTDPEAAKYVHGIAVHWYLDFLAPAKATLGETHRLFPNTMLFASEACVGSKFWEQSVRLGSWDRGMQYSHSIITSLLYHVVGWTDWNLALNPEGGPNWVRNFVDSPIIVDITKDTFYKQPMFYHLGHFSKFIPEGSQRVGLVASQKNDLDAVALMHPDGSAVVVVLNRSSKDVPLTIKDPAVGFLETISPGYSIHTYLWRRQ

This assay addresses Lysosomal acid glucosylceramidase (Homo sapiens) (UniProt P04062). In words: Extended Characterization of Activators of N370S glucocerebrosidase as a Potential Chaperone Treatment of Gaucher Disease: Quantification of GCase activity. The following applies: Gaucher patient macrophages, GCase 4MU fluorescence. The source says:
Glucocerebrosidase (GCase) catalyzes the hydrolysis of beta-glucocerebroside to glucose and ceramide in lysosomes. Mutations in the glucocerebrosidase gene result in Gaucher disease, an autosomal recessive lysosomal storage disorder. Many of the mutations encountered in patients with Gaucher disease are missense alterations that may cause misfolding, decreased stability and/or mistrafficking of this lysosomal protein. […] These inhibitors include iminosugar analogs and other inhibitors that were discovered as part of previous work. However, the enhancement of enzyme activity by the chaperone action of an enzyme inhibitor must be balanced against the direct inhibition of the enzyme. […] In this extended characterization of our probe, we have further characterized the activity of ML198 in patient-derived cellular models of Gaucher disease. In Gaucher-derived macrophages from 17 patients, with 4 separate mutation, we quantified GCase activity using a fluorescence read-out. NIH Chemical Genomics Center [NCGC] NIH Molecular Libraries Probe Production Centers Network [MLPCN] […]
Treated cells were cultured in black 96-well plates. After adding 100 µl assay buffer (200 mM sodium acetate (pH4), 5 mM 4MU-betaGlu and protease inhibitor cocktail (Sigma), cells were incubated for 1 hr at 37 degrees C. The reaction was halted using a stop solution (1 M NaOH and 1 M Glycine) and fluorescence measured.
As for `C#Cc1ccc(NC(=O)c2cnn3c(C)cc(C)nc23)cc1`, the outcome was “active; increased”.
